# Screening data as filed in PubChem BioAssay.
# Pol iota inh: blocks human DNA polymerase iota activity. Q9UNA4. Pol iota fluorescent replication assay, 10 min. Potency, µM (highest dose often 115 µM), for the others: at the highest dose activity, negative = inhibition, actives largely listed as inhibitors. 390,000 compounds, 1% hits; also: potency is read from the fitted curve at half-maximal effect
#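 Fluorescent replication assay read twice, at 0 min and 10 min after adding 50 nM (final) substrate. Enzyme (10 nM) and compounds were first incubated 15 min at room temperature; enzyme-free buffer wells were negative controls.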
# TDP1 inh: inhibitors of human tyrosyl-DNA phosphodiesterase TDP1. recombinant TDP1, AlphaScreen DNA substrate cleavage. Potency, µM (top dose mostly 130 µM), without a hit: at the top dose activity change, negative = inhibition, most hits filed as inhibitors. 350,000 compounds, 0.28% hits. AID 485290; also: potency is read from the fitted curve at half-maximal effect; % is scaled to controls: 0 for no effect and ±100 for the full control effect; nearly all actives have a fitted effect of over 40% in size
#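 Enzyme-compound mixtures sat 15 min at room temperature, followed by a 5 min reaction with 15 nM final substrate and 10 min with AlphaScreen beads. Recombinant human Tdp1 was used at 1 nM final.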
# FEN1 inh: inhibitors of human flap endonuclease 1; P39748; Recombinant FEN1 flap cleavage, fluorescence, 15 min; Potency, µM (highest dose often 114 µM), for the others: at the top dose activity change, negative = inhibition, most hits filed as inhibitors; 390,000 compounds, 0.35% hits; also: potency is read from the fitted curve at half-maximal effect; % is scaled to controls: 0 for no effect and ±100 for the full control effect; nearly all actives have a fitted effect of over 65% in size
#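 FEN1 at 10 nM, compound pretreatment for 15 min (room temperature), 50 nM final substrate to initiate; endpoint reads at 0 and 15 min; DMSO-only plates used as vehicle background.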
# Pol eta inh-1: DNA polymerase eta (human) inhibition. Q9Y253. 390,000 compounds, 1.2% hits. AID 588591. Potency, µM (highest dose often 114 µM), for inactives: at the highest dose activity change, negative = inhibition, usual class: inhibitors. recombinant Pol eta, fluorescent DNA replication assay; also: potency is read from the fitted curve at half-maximal effect; % is scaled to controls: 0 for no effect and ±100 for the full control effect
#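 Fluorescent replication assay: 50 nM final substrate added after a 15 min room-temperature compound preincubation with 10 nM enzyme. Signal taken at 0 min and again at 10 min.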
# POLB inh: inhibitors of human DNA polymerase beta; P06746; Potency, µM (titrated, usually from 114 µM), for the others: top-dose activity change, negative = inhibition, actives largely listed as inhibitors; Pol beta primer extension/strand displacement, fluorescence kinetic; 340,000 compounds, 1.3% hits; AID 485314; also: potency is read from the fitted curve at half-maximal effect; % is scaled to controls: 0 for no effect and ±100 for the full control effect
#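 Enzyme-only controls used 10 nM Pol beta; buffer lacking enzyme served as negative control. Compound preincubated 15 min, then 50 nM substrate added; 0 and 10 min reads at room temperature.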
# Pol kappa inh-1: inhibitors of human DNA polymerase kappa; Potency, µM (doses to about 107 µM), inactives show top-dose activity, negative = inhibition, hits mostly inhibitors; purified Pol kappa, fluorescent DNA synthesis assay, 10 min; Q9UBT6; 400,000 compounds, 0.53% hits; also: potency is read from the fitted curve at half-maximal effect; % is scaled to controls: 0 for no effect and ±100 for the full control effect
# Target sequence (Q9UBT6 whole entry, looked up): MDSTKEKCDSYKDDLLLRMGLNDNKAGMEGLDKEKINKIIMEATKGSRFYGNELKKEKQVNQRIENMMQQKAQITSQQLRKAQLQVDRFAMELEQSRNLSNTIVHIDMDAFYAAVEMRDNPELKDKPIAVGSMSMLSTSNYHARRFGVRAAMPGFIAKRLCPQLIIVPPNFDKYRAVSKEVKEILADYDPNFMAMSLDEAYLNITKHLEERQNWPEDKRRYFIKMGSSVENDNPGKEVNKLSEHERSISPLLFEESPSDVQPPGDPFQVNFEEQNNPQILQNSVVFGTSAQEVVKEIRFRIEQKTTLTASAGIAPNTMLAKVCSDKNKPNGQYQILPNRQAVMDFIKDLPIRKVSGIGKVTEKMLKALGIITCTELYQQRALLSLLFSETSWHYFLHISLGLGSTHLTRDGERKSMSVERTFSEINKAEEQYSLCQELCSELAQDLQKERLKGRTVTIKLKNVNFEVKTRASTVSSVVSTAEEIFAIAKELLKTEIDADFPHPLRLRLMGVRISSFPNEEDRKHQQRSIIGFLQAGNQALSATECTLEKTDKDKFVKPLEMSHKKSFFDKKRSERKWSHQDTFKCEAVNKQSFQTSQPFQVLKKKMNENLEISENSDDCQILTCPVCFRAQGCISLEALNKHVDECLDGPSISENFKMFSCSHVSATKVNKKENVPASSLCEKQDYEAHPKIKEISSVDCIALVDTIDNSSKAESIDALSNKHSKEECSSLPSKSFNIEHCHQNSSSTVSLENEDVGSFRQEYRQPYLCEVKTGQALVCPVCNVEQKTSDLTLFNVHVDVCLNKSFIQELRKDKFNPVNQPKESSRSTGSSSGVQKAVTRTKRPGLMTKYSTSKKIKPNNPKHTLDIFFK
#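 Kinetic fluorescence readout at 0 and 10 min followed reaction start with substrate at 50 nM final. Beforehand, enzyme (10 nM Pol kappa) stood 15 min with compound at room temperature; buffer-only wells were negative controls.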
# GALK inh confirm: confirmation of human galactokinase (GALK) inhibitors; shares compounds with Pol eta inh-1; purified GALK, Kinase-Glo ATP depletion luminescence; Potency, µM (highest dose often 115 µM), inactives show top-dose activity, negative = inhibition, hits mostly inhibitors; 150 compounds, 70% hits; AID 2015
# Redox cycling: redox cycling activity in phenol red-HRP assay; 150 compounds, 40% hits; shares compounds with Pol eta inh-1; Phenol red-HRP H2O2 redox cycling, absorbance 600 nm; Potency, µM (doses to about 115 µM), for inactives: top-dose activity change, negative = H2O2 signal, usual class: inhibitors
# HEK293 viability: reduces HEK-293 cell viability in GALK counter-screen | shares compounds with Pol eta inh-1 | HEK-293 viability, ATP luminescence (CellTiter-Glo), 24/48 h | Potency, µM (titrated, usually from 46.1 µM), for the others: top-dose activity change, negative = cytotoxicity, actives largely listed as inhibitors | 170 compounds, 10% hits; also: potency is read from the fitted curve at half-maximal effect; % is scaled to controls: 0 for no effect and ±100 for the full control effect
# Pol kappa inh-2: Pol kappa (human) inhibition, cherry-pick confirmation | shares compounds with Pol eta inh-1 | purified Pol-kappa, fluorescent strand-displacement substrate | Potency, µM, usual class: inhibitors | 920 compounds, 76% hits; also: potency is read from the fitted curve at half-maximal effect
# Pol eta inh-2: Pol eta (human) inhibition, cherry-pick confirmation; Potency, µM, actives largely listed as inhibitors; AID 720502; shares compounds with Pol eta inh-1; 2,600 compounds, 64% hits; Pol eta primer extension, TAMRA/BHQ fluorescence, 10 min; also: potency is read from the fitted curve at half-maximal effect
# Active calls of the source: *; ? = inconclusive; . = not tested or not shown; ! = not active in a repeat; [ ] = another dose, or the depositor's remark. Shown are actives, neighbours in structure and some others; about 2.4% of the full set was active somewhere. Calls follow the shape of the dose curve; as a rule, active = well fitted curve in the direction sought with a large enough effect; inconclusive = small, poorly fitted or top-dose-only effect, or another doubt; inactive = no such curve, though single readings can be large; an effect the other way counts as inactive or inconclusive.
SMILES,Pol iota inh,TDP1 inh,FEN1 inh,Pol eta inh-1,POLB inh,Pol kappa inh-1,Pol eta inh-2,others
CCOC(=O)C1(Cc2cccc(F)c2)CCN(C(=O)COC)CC1,-2.9%,4.2%,15.9%,1.1%,11.4%,0.3%,.,GALK inh confirm=-2.6%;Redox cycling=0.2%;HEK293 viability=-19.5%
CCCS(=O)(=O)Nc1cc(-c2cn3cccc(C)c3n2)ccc1C,1.9%,0.0%,1.1%,-6.8%,25.5%,-2.9%,.,
COC(=O)c1ccc(COc2ccc(/C=N/Nc3nc(C)cc(=O)[nH]3)cc2)cc1,?,1.2%,?,89.1µM*,20µM*,-6.7%,.,Pol kappa inh-2=?
CCN(C)c1ccc(/C=C/c2ccnc3ccccc23)cc1,?,.,-5.2%,.,.,-1.9%,.,
O=C(O)c1nc(NCc2ccccc2)ncc1Cl,-20.0%,.,-10.5%,-9.2%,34.1%,10.9%,.,
CCOC(=O)c1ccc2ncc(C(=O)OCC)c(NCCN(C)C)c2c1,2.6%,.,15.8%,-9.9%,.,-11.8%,.,
Cc1cnc(C(=O)NCC(=O)Nc2ccccc2Br)cn1,17.8µM*,?,1.4%,31.6µM*,.,?,?,Pol kappa inh-2=?
CC(=O)c1ccc(N=Nc2ccc(C)cc2)cc1,76.8%,7.5%,13.0%,-22.2%,23.5%,-3.3%,.,
O=C(Nc1nnc(S(=O)(=O)N2CCCc3ccccc32)s1)c1ccccc1Br,12.2%,3.9%,-6.9%,79.4µM*,-19.6%,-0.7%,?,Pol kappa inh-2=?
O=C(O)CCCCCn1c(SCC(=O)c2ccc(O)c(O)c2)nc2ccsc2c1=O,?,.,-18.8%,2.82µM*,39.8µM*,?,16.9*,Pol kappa inh-2=7.52*
N#C/C(=C\c1coc2ccc(O)cc2c1=O)C(=O)Nc1nc2ccccc2s1,?,.,?,3.55µM*,?,2.82µM*,.,GALK inh confirm=33.5µM*;Redox cycling=-1.3%;HEK293 viability=?
CON=C(C(=O)NC1C(=O)N2C(C(=O)O)=C(CSc3nc(=O)c(=O)[nH]n3C)CSC12)c1csc(N)n1 (stereo not given),?,.,-21.6%,31.6µM*,.,39.8µM*,30.1*,Pol kappa inh-2=21.2*
C=CCN(CC=C)CC(=O)Nn1c(C)ccc1C,?,.,8.8%,20µM*,.,?,?,
O=C(O)c1cccc(N2C(=O)C=CC2=O)c1,.,.,.,20µM*,.,.,53.6*,
COc1ccccc1CNC(=O)CSc1ccsc1[N+](=O)[O-],?,5.3%,37.9%,-5.3%,?,-15.6%,.,
O=C(CCN1C(=O)/C(=C/c2cccs2)SC1=S)Nc1ccc(C(=O)O)cc1,?,-9.7%,?,44.7µM*,31.6µM*,-4.2%,.,Pol kappa inh-2=75.2*
CCOCCCNC(=O)Nc1cc(C(=O)NCc2ccc(C(C)C)cc2)ccc1N1CCCC1,21.1%,8.8%,-13.9%,-18.1%,6.2%,-7.1%[60.1 µM],.,
Cc1ccc(C(c2ccc(C)o2)c2cccc([N+](=O)[O-])c2O)o1,?,9.9%,-18.5%,17.8µM*,?,?,84.9*,
O=C(O)c1ccc(Nc2ncc([N+](=O)[O-])cc2[N+](=O)[O-])cc1,?,.,-2.8%,31.6µM*,25.3%,-29.2%,67.5*,
O=C(O)c1ccccc1NC(=S)NC(=O)c1sc2ccccc2c1Cl,-5.2%,2.6%,-9.3%,8.5%,22.8%,-5.7%,.,
COc1ccc(S(=O)(=O)CC(=O)c2cc3cc(Br)ccc3oc2=O)cc1,12.6µM*,5.7%,?,28.2µM*,10µM*,?,?,
Cc1ccc2c(c1)C(c1ccc(F)cc1)N(C(=O)c1cccc(C(F)(F)F)c1)CC(=O)N2 (stereo not given),9.1%,0.0%,-24.6%,-18.8%,8.8%,-11.6%,.,
COc1ccc(N=C2NC(=O)/C(=C\C=C\c3ccco3)S2)cc1,?,2.7%,?,39.8µM*,10µM*,?,?,
OCCN1CC(O)C(O)C(O)C1CO (stereo not given),.,?,.,.,.,-8.3%[60.1 µM],.,
CN(C)CCCn1c2c3ccccc3ccc2c2oc(=O)c3ccccc3c21,14.1µM*,.,3.16µM*,?,.,50.1µM*!,?,
CC(=O)Nc1ccc2c(O)cc(S(=O)(=O)O)cc2c1,20µM*,.,?,31.6µM*,.,?,?,Pol kappa inh-2=?
COc1ccc(NC(=O)CN2C(=O)NC3(CCCC3)C2=O)cc1OC,?,4.3%,-5.8%,-6.5%,59.1%,-17.2%,?,
CCc1ccc(C2C(C(=O)Nc3ccccc3OC)=C(C)Nc3c(C(=O)Nc4ccc(C)cc4)cnn32)cc1 (stereo not given),6.7%,7.4%,-14.6%,-10.7%,-0.3%,-14.1%,.,
CCn1c(CSc2nnc(-c3ccncc3)n2CCOC)nc2cc(C(=O)O)ccc21,4.9%,1.8%,?,?,?,-9.5%,.,
